# Screening data (PubChem)
# In the library only some 0.59% were active in any assay of this set; here they are far more common.
# RXFP1 ag: activates the human relaxin receptor RXFP1 | Q9HBX9 | HEK293T-RXFP1 cAMP TR-FRET, 30 min; response scale: percent of porcine relaxin response, buffer zero | Potency, µM (titrated, usually from 57.5 µM), for inactives: at the highest dose activation, usual class: activators | actives 0.3% (n = 370,000) | AID 2676; note: potency is the fitted concentration of half-maximal effect; nearly all actives have a fitted effect of over 60% in size
#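 Agonist response is measured as cAMP accumulation in an RXFP1-transfected HEK293T line under PDE4 inhibition. Values are scaled between buffer-only and 29 nM porcine relaxin, and EC50s come from standard Hill equation fits.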
# RXFP1 antag: blocks the human relaxin receptor RXFP1; HEK293-RXFP1, relaxin-stimulated cAMP HTRF, 30 min; active compounds read low; actives 0.59% (n = 350,000); activity change, negative = inhibition, % at 57.5 µM;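 active = activity change of -60% or lower, but not beyond a set lower limit; inconclusive = change between -60% and -40%, or beyond the set limit; inactive = change above -40%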
# BCR signal inh: inhibitors of chronic active B-cell receptor signaling | ABC-DLBCL IkBa-CBG/CBR reporter, luminescence ratio, 4 h | Potency, µM (doses to about 46.1 µM), without a hit: at the highest dose activity change, negative = inhibition, usual class: inhibitors | actives 0.05% (n = 340,000) | AID 493014; active = well fitted inhibition curve with a large enough effect in the signal ratio, with a control signal flat, not every such curve was filed as active; inconclusive = small, poorly fitted or top-dose-only effect, or effect the other way, or a change in a side signal; the % refers to the signal ratio;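 note: potency is the fitted concentration of half-maximal effect; plate controls were basal doxycycline-induced cells for no effect and cells given 10 µM MG132 for full effect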
#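 Concentration-response series (up to 46 uM) were applied to TMD8 dual-reporter cells for 4 h at 37C with doxycycline. Green/red ratio, after filter-overlap correction, defined %Activity; red signal alone was normalised to basal cells and zero luminescence.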
# B2AR arrestin: recruits beta-arrestin to the human beta2-adrenergic receptor; beta-arrestin recruitment to beta2AR, cell-based reporter; Potency, µM (top dose mostly 46.1 µM), for the others: at the top dose activation, most hits filed as activators; actives 0.02% (n = 330,000);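 note: potency is the fitted concentration of half-maximal effect; 0% = DMSO controls and full agonism = EC100 isoproterenol or metaproterenol; nearly all actives have a fitted effect of over 65% in size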
# Target sequence (P07550 whole entry, looked up): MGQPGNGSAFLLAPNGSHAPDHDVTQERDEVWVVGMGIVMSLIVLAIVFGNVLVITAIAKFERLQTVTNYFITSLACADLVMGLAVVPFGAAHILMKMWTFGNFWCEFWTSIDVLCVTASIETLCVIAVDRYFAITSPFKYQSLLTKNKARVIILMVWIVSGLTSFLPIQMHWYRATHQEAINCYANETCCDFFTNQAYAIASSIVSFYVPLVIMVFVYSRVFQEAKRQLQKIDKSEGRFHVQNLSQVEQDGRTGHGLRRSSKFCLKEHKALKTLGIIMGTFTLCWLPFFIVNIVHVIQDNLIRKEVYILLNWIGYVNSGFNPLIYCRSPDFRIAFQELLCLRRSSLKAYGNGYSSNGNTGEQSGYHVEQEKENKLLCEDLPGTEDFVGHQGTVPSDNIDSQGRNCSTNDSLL
# * hit, by the source's call; ? = inconclusive; / = not tested or not shown. Unless noted, calls come from the whole dose curve; as a rule, active = well fitted activation curve with a large enough effect; inconclusive = small, poorly fitted or top-dose-only effect; inactive = flat fitted curve, though single readings scatter. Unless noted, % is set by controls: 0 for no effect and ±100 for the full control effect.
SMILES,RXFP1 ag,RXFP1 antag,BCR signal inh,B2AR arrestin
CCOC(=O)c1cnc2ccc(C)cc2c1Nc1ccc(N(CC)CC)cc1,5.9%,-70.4*,/,/
CCn1c(SCc2ccc(F)cc2Cl)nc(=O)c2c(C(=O)OC)cc(C3CC3)nc21,0.0%,-83.5*,/,/
O=C(CCCCCn1c(=S)[nH]c2ccc(N3CCOCC3)cc2c1=O)NCc1ccc(Cl)cc1,14.0%,-92.4*,-6.0%,0.3%
COc1ccc(C(=O)Nc2nnc(SCc3cc(=O)n4cccc(C)c4n3)s2)cc1,17.3%,-13.0,/,/
COc1ccc(CNC(=O)CCC2N=C3c4ccccc4N=C(SCC(=O)NCC4CCCO4)N3C2=O)cc1 (stereo not given),16.4%,-10.4,-0.1%,-0.2%
Cc1ccc(-c2nc(-c3cc4c([nH]c3=O)CC(C)(C)CC4=O)sc2C)cc1,4.7%,-7.0,/,/
CCOC(=O)N1CCC(=NNC(=O)c2cc3ccccc3cc2O)CC1,0.5%,-24.4,-2.7%,-0.6%
CCOC(=O)c1cnc2ccc(C)cc2c1Nc1ccc(N2CCOCC2)cc1,0.6%,-100.7*,?,0.5%
COc1cccc(C(=O)c2cn(CC(=O)NCc3ccccc3)c3nc(C)ccc3c2=O)c1,?,8.5,/,/
CCc1nnc(N/N=C/c2cc(Br)c(O)cc2O)n1N,1.6%,16.4,?,-1.1%
C[C@@H](O[C@H]1OCCN(Cc2n[nH]c(=O)[nH]2)[C@H]1c1ccc(F)cc1)c1cc(C(F)(F)F)cc(C(F)(F)F)c1,/,-60.1*,/,/
O=C(COC(=O)C1CCCC1)Nc1cccc(Cl)c1Cl,/,-74.4*,2.1%,-1.0%
Cc1ccc(S(=O)(=O)CNC(=S)c2cccc(C)c2)cc1,1.5%,11.3,18.4µM*,2.4%
COc1ccc(CCNC(=O)CCCn2nc(C)n3ccnc3c2=O)cc1OC,?,-4.2,0.7%,-0.2%
Cc1cc2ccc3ccccc3c2cc1CN(C)C,-0.5%,-107.1*,?,-0.1%
CCN1CCN(Cc2c(O)ccc3c(=O)c(Oc4ccccc4Cl)c(C(F)(F)F)oc23)CC1,31.6µM*,/,/,/
COC(=O)c1sc(N2C(=O)C(O)=C(C(=O)c3ccc(C)o3)C2c2ccco2)nc1C (stereo not given),-5.9%,-6.4,2.0%,0.2%
COC(=O)c1ccc(C2C(C(=O)c3ccc(C)o3)=C(O)C(=O)N2c2cc(C)on2)cc1 (stereo not given),?,-7.2,?,-0.1%
Cc1ccc(Cl)cc1NC(=O)c1ccc(NC(=O)N2CCSc3ncccc32)cc1,0.1%,-5.9,/,/
O=C(OCc1cccc([N+](=O)[O-])c1)c1cnccn1,22.4µM*,-0.2,-0.8%,0.0%
Cc1nn(C(C)C(=O)NCc2ccc(OC(C)C)cc2)c(=O)c2c1sc1ccccc12 (stereo not given),-2.6%,-23.7,/,/
Oc1c(Br)cc(Br)cc1/C=N/NC(=S)N[C@H]1CC2C=CC1C2 (stereo not given in full),-0.5%,-71.6*,-1.7%,-1.0%
Cc1nn(-c2ccccc2)c(C)c1/C=N/n1c(-c2ccccc2Br)n[nH]c1=S,2.5%,-16.1,10.6%,6.3%
Cc1ccc(C(CC(=O)NCC2(c3ccccc3)CCCC2)c2ccccc2)c(O)c1 (stereo not given),2.4%,-64.9*,/,/
CCc1ccccc1NC(=O)c1ncoc1-c1ccco1,-0.4%,/,/,/
SMILES,RXFP1 ag,RXFP1 antag,BCR signal inh,B2AR arrestin
COc1ccccc1CNC(=O)c1cc2ccc3ccc(C)[nH]c3c2n1,-2.4%,/,/,/
Cn1c(=O)c2c(ncn2CCC(=O)N/N=C/c2cccnc2)n(C)c1=O,15.8µM*,5.2,-20.5%,-0.2%
CCOC(=O)Oc1ccc(CCNC(=O)[C@H](CCSC)NC(C)=O)cc1OC(=O)OCC,/,-10.6,/,/
O=C(CSc1nc2c([nH]c3ccccc32)c(=O)n1-c1ccc(F)cc1)NCc1ccc(F)cc1,-1.0%,/,/,/
COc1ccc(-c2nn(C)c(=O)c3ccccc23)cc1NS(C)(=O)=O,3.9%,6.3,?,-0.2%
Cc1nc2cccnc2n1-c1cccc(C(=O)N2CCN(c3ccc(Cl)cc3)CC2)c1,13.5%,?,/,/
O=S(=O)(c1ccc(=S)[nH]c1)N1CCN(Cc2ccccc2)CC1,/,-66.3*,0.1%,0.0%
CCOC(=O)CS(=O)(=O)c1nc(-c2ccc(F)cc2)cc(C(F)(F)F)n1,0.1%,-80.2*,?,-0.2%
O=C(Nc1ccc(N2CCN(C(=O)c3ccccc3F)CC2)cc1)c1cncc(Br)c1,-2.7%,-82.2*,?,-0.2%
CCOc1cccc(/C=N/NC(=O)c2cc(-c3cccn3C)n[nH]2)c1O,-3.0%,-76.9*,-11.8%,0.2%
COc1cccc(/C=c2\s/c(=C\C(=O)C(C)(C)C)[nH]c2=O)c1,0.4%,-90.6*,0.9%,0.2%
CC(NC(=O)/C(C#N)=C/c1ccc([N+](=O)[O-])o1)c1ccccc1 (stereo not given),-0.3%,-74.5*,?,-0.4%
CC(C)(C)c1nnc(N/N=C/c2cc(Br)ccc2O)n(N)c1=O,1.3%,-87.9*,?,-0.5%
